KinaseGlo FLuc = Counterscreen for Luciferase (Kinase-Glo TM) Inhibition. Kinase-Glo luciferase, ATP luminescence, 8 min. Potency, µM (titrated, usually from 38.3 µM), without a hit: at the highest dose activity change, negative = inhibition, actives largely listed as inhibitors. 200,000 tested, 0.28% active; note: % is set by controls: 0 for no effect and ±100 for the full control effect; nearly all actives have a fitted effect of over 60% in size
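Luminescence was the read-out, taken after 8-minute incubation at ambient temperature. Luciferase turned over luciferin with 10 uM ATP in imidazole pH 7.2 buffer containing KCl, MgCl2, Tween 20 and BSA.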
HTT ATP protect = qHTS Multiplex Assay to Identify Dual Action Probes in a Cell Model of Huntington: Cytoprotection (ATP) | PC12 HTT-Q103 induced, cytoprotection, ATP luminescence, 40 h | Potency, µM (doses to about 56.4 µM), for the others: cytoprotection (ATP increase), hits mostly activators | 230,000 tested, 0.14% active | AID 1471, 2008; note: % of control where 0% means no effect; nearly all actives have a fitted effect of over 45% in size
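PC12 cells stably carrying ecdysone-inducible Htt exon 1 (Q103)–GFP were induced with 100 nM tebufenozide (final) alongside library compounds in a dose series. Cytoprotection was scored as retained ATP by ATPlite luminescence.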
HttQ103 aggreg = qHTS Multiplex Assay to Identify Dual Action Probes in a Cell Model of Huntington: Aggregate Formation (GFP). PC12 HttQ103-GFP aggregates, Acumen cytometry, 40 h. 220,000 tested, 1.1% active. Potency, µM (doses to about 46.1 µM), for the others: top-dose activity change, negative = inhibition, usual class: inhibitors; note: % is set by controls: 0 for no effect and ±100 for the full control effect; nearly all actives have a fitted effect of over 60% in size
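Multiplexed with ATP-based cell death, this channel scores GFP aggregates in PC12 cells expressing inducible HTTex1-Q103-GFP. Induction used 100 nM tebufenozide; compounds were tested in concentration series.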
ALDH1A1 block = qHTS Assay for Inhibitors of Aldehyde Dehydrogenase 1 (ALDH1A1). Potency, µM (doses to about 75.3 µM), for inactives: top-dose activity, negative = inhibition, most hits filed as inhibitors. Purified ALDH1A1, NADH fluorescence, propionaldehyde substrate. Aldehyde dehydrogenase 1A1 (Homo sapiens), P00352. 220,000 tested, 7.3% active. AID 1030, 2008; active = well fitted inhibition curve with a large enough effect, not every such curve was filed as active; inconclusive = small, poorly fitted or top-dose-only effect, or another doubt; inactive = no such curve, though single readings can be large or run the other way;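 note: plate controls were no enzyme wells and a reference inhibitor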
HPGD inh = qHTS Assay for Inhibitors of HPGD (15-Hydroxyprostaglandin Dehydrogenase) | purified HPGD, NADH fluorescence kinetic, PGE2 substrate | Potency, µM, for the others: at the top dose activity change, negative = inhibition, hits mostly inhibitors | 150,000 tested, 4.3% active; active = well fitted inhibition curve with a large enough effect, not every such curve was filed as active; inconclusive = small, poorly fitted or top-dose-only effect, or another doubt; inactive = no such curve, though single readings can be large or run the other way; note: % is set by controls: 0 for no effect and ±100 for the full control effect
Target sequence (P15428 whole entry, looked up): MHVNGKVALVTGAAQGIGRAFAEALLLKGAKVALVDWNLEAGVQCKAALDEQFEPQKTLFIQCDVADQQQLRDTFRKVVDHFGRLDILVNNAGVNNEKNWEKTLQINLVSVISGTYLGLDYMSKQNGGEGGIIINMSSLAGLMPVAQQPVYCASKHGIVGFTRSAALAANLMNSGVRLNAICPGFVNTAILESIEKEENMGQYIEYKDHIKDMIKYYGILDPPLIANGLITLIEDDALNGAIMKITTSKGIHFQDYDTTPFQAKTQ
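20 nM HPGD preincubated 15 min at room temperature with compound in 50 mM Tris-HCl pH 8, 0.01% Tween 20. Started with 1 mM NAD+ and 30 uM prostaglandin E2; NADH fluorescence (360/450 nm) read 5 times over 30-s intervals, last minus first.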
Lamin A splicing = qHTS Assay for Modulators of Lamin A Splicing | HeLa LMNA splicing GFP/RFP minigene ratio, 48 h | Potency, µM (series often up to 46.1 µM), without a hit: at the top dose ratio change, negative = inhibition, hits mostly inhibitors | 200,000 tested, 0.01% active | AID 1487, 2009; active = well fitted inhibition curve with a large enough effect in the signal ratio, with a control signal flat, not every such curve was filed as active; inconclusive = small, poorly fitted or top-dose-only effect, or effect the other way, or a change in a side signal; the % refers to the signal ratio; note: % is set by controls: 0 for no effect and ±100 for the full control effect
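Read-out is the ratio of GFP to DsRed2 object intensity, acquired by 488 nm laser-scanning cytometry on HeLa lamin A-EGFP minigene reporter cells. Compound incubation 48 hrs at 37 °C in Opti-MEM with 2% FBS; DMSO 0.5% final.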
An asterisk follows results filed as active; ? = inconclusive; / = no result shown; [ ] = remark or other dose. Shown are actives, neighbours in structure and some others; about 9% of the full set was active somewhere. Unless noted, calls come from the whole dose curve; as a rule, active = well fitted curve in the direction sought with a large enough effect; inconclusive = small, poorly fitted or top-dose-only effect, or another doubt; inactive = no such curve, though single readings can be large; an effect the other way counts as inactive or inconclusive. Potency is the fitted concentration of half-maximal effect.

SMILES	KinaseGlo FLuc	HTT ATP protect	HttQ103 aggreg	ALDH1A1 block	HPGD inh	Lamin A splicing
Cc1ccccc1-c1noc(-c2ccccc2C(=O)NCc2ccco2)n1	/	0%[10 µM]	15%[9.22 µM]	14µM*	/	/
COC(=O)Cc1ccc(NC(=S)NCc2ccccc2OC)cc1	-3%	27%[10 µM]	1%[9.22 µM]	-17%	/	12%[46 µM]
Cc1nc(NS(=O)(=O)c2ccccc2)sc1C(C)(C)C	1%	12%[10 µM]	-15%	5µM*	-10%	?
Cc1ccccc1CS(=O)(=O)CCC(=O)NCCCN1CCN(c2ccccc2F)CC1	3%	14%	0%	9%	-13%	12%[0.0737 µM]
O=C(COC(=O)CCC(=O)c1ccc(F)cc1)Nc1ccc(N2CCOCC2)cc1	10%	-24%[10 µM]	0%	-10%	18µM*	0%
COCCNC(=O)c1ccc(C(=O)C(=O)c2ccccc2)cc1	-1%	-7%[0.074 µM]	13%	-13%	14µM*	0%
CN1CCC(=NNC(=O)CSc2ccc(Cl)cc2)CC1	-1%	21%[10 µM]	6%[9.22 µM]	?	/	-15%[46 µM]
O=C(O)c1cc(-c2ccco2)nc2cc3ccccc3cc12	/	-10%[10 µM]	3%[9.22 µM]	/	/	/
NC(=O)/C(=N\O)c1ccccc1	-1%	-24%	2%	10%	2%	0%
COc1cccc(-n2cc3c(=O)n(C)c(=O)n(C)c3c2)c1	-4%	1%	10%	?	-12%	9%
O=C1c2cccnc2C(=O)N1Cc1ccccc1	1%	22%[10 µM]	-9%	7%	-15%	2%
CCOC(=O)c1cnc(-n2nc(C)cc2C)nc1Nc1ccc(N(C)C)cc1	-1%	20%[10 µM]	?	20µM*	-19%	?
O=C(C(Cc1ccccc1)n1cccc1)N1CCCCC1 (configuration not stated)	-6%	9%	-18%	3%	13µM*	-3%
CCOC(=O)N1CCN(C2=CC(=O)OC23CCCCC3)CC1	0%	16%[10 µM]	28%	?	-11%	8%
CCOC(=O)N1CCN(C(=O)CSc2ccc(-c3ccc(OC)cc3)nn2)CC1	-3%	-85%	-12%	-4%	/	3%[46 µM]
CC(=O)c1c(C)[nH]c(C(=O)OC2CCOC2=O)c1C (configuration not stated)	4%	-5%[10 µM]	-9%	3%	5%	-6%
CCC(=O)N1CCCc2cc(S(=O)(=O)NCc3cccs3)ccc21	4%	-4%	1%	?	-7%	-13%
CC1=C(C(=O)Nc2ccccc2)C(c2cccs2)n2nnnc2N1 (configuration not stated)	5%	-15%[10 µM]	-1%	11µM*	-8%	-11%
CN(C)/C=C1/C(=O)N(c2ccc([N+](=O)[O-])cc2)N=C1c1ccccc1	-3%	9%[10 µM]	-13%	16µM*	-15%	?
O=C(NN=C1CCN(Cc2ccccc2)CC1)c1cc(Br)ccc1O	0%	-18%	-26%	?	/	/
CCCOc1ccc(-c2cccc(NS(=O)(=O)c3cc(OC)ccc3OC)c2)nn1	/	/	/	/	/	11%[46 µM]
Cc1nc2ccccc2nc1OCC(=O)NCc1ccc2c(c1)OCO2	-8%	-14%	28%	-14%	-17%	3%
O=C(COc1ccccc1)NC(=S)Nc1ccc2c3c(cccc13)CC2	15%	9%	2%	?	-7%	1%
CCn1c(=O)cc(SCC(=O)N2CCC(C)CC2)c2ccccc21	-1%	-11%	5%	20µM*	5µM*	-24%
COc1ccc(CCNC(=O)CSc2nc3[nH]ncc3c(=O)n2-c2ccccc2Br)cc1OC	0%	-21%	-2%	22µM*	/	1%[9.22 µM]
SMILES	KinaseGlo FLuc	HTT ATP protect	HttQ103 aggreg	ALDH1A1 block	HPGD inh	Lamin A splicing
O=C(Nc1ccc2c(c1)OCO2)c1cc(-c2cccnc2)nc2ccccc12	-2%	-40%	-15%	7.9µM*	/	-14%[46 µM]
CCSc1oc(-c2ccco2)nc1S(=O)(=O)c1ccc(F)cc1	-5%	0%[1.9 µM]	2%	25µM*	?	12%
COc1cccc(C2C3=C(N=c4s/c(=C\c5cccc(O)c5)c(=O)n42)c2ccccc2CC3)c1OC (configuration not stated)	0%	10%[10 µM]	-9%	-7%	-14%	?
CN1C(=O)C2(c3ccccc31)N(c1ccccc1)C(=O)CS2(=O)=O (configuration not stated)	/	/	/	/	/	-5%[46 µM]
COc1ccc(CCNc2ncnc3sccc23)cc1OC	-4%	13%[10 µM]	1µM*	7%	/	?
CCOc1cc(/C=C2/NC(=O)N(Cc3ccccc3F)C2=O)ccc1O	2%	-38%[10 µM]	-3%	8.9µM*	-11%	6%
COC(=O)c1ccc(N=NNc2ccccc2)cc1	-3%	9%[10 µM]	10%	?	25µM*	-10%
COC(=O)c1sc(NC(=O)c2ccco2)nc1C	?	-27%	13%	?	?	4%
CCCN(CC(=O)Nc1ccc(C(N)=O)cc1)CC(=O)Nc1cc(Cl)ccc1Cl	1%	10%[10 µM]	37%	11%	/	30%[46 µM]
OC(CNCCCN1CCCCC1)COc1ccccc1 (configuration not stated)	-7%	4%	-2%	6%	1%	?
N#CC1=C(N)Oc2n[nH]c(-c3ccncc3)c2C1c1ccsc1 (configuration not stated)	4%	16%[0.074 µM]	12%	-20%	22µM*	0%
COC(=O)C1CSC(C(=O)OC)N1C(=O)Nc1ccc(Cl)c(Cl)c1 (configuration not stated)	5%	17%[10 µM]	18%	4%	-9%	-4%
Cc1[nH]nc(N=CC2=C(O)CC(c3ccco3)CC2=O)c1-c1ccc(Cl)cc1 (configuration not stated)	-1%	-29%	6%	?	-12%	-7%
O=C(Cn1nc(Cl)nc1Cl)c1ccc2c(c1)OCCO2	-2%	7%[0.074 µM]	-3%	1.1µM*	-5%	-4%
O=C1C(Cl)=C(Sc2nnc3c4ccccc4c4ccccc4c3n2)C(=O)c2ccccc21	-6%[7.66 µM]	-25%[10 µM]	/	?	?	/
